Results from PubChem BioAssay (NCI).
About 83,000 compounds went through this panel and 20% of them were active in at least one assay; those are over-represented in the sample as a whole.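 In brief: 96-well plates, 48 h treatment, single concentration, percent growth endpoint.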 Unmarked numbers belong to inactive results. The source made the active and inactive calls. The calls were made as follows: active = growth percent below 10; inactive = the rest.

What was measured:
Assay in all cases: NCI-60 one-dose screen, 48 h (100 = growth as untreated, 0 = no growth, -100 = all killed)
Settings in all cases: 10 µM unless noted
DU-145 prostate = tested on: DU-145 prostate
K-562 leukemia = tested on: K-562 leukemia
MALME-3M melanoma = tested on: MALME-3M melanoma
MDA-MB-231 breast = tested on: MDA-MB-231 breast
SF-268 CNS = tested on: SF-268 CNS
SF-295 CNS = tested on: SF-295 CNS
SF-539 CNS = tested on: SF-539 CNS
UACC-257 melanoma = tested on: UACC-257 melanoma
M14 melanoma = tested on: M14 melanoma
HCT-15 colon = tested on: HCT-15 colon
HT29 colon = tested on: HT29 colon
SNB-75 CNS = tested on: SNB-75 CNS
SNB-19 CNS = tested on: SNB-19 CNS
U251 CNS = tested on: U251 CNS
PC-3 prostate = tested on: PC-3 prostate
SK-MEL-5 melanoma = tested on: SK-MEL-5 melanoma
UACC-62 melanoma = tested on: UACC-62 melanoma
LOX IMVI melanoma = tested on: LOX IMVI melanoma
SK-MEL-28 melanoma = tested on: SK-MEL-28 melanoma

Compound | growth (DU-145 prostate) | growth (K-562 leukemia) | growth (MALME-3M melanoma) | growth (MDA-MB-231 breast) | growth (SF-268 CNS) | growth (SF-295 CNS) | growth (SF-539 CNS) | growth (UACC-257 melanoma) | growth (M14 melanoma) | growth (HCT-15 colon) | growth (HT29 colon) | growth (SNB-75 CNS) | growth (SNB-19 CNS) | growth (U251 CNS) | growth (PC-3 prostate) | growth (SK-MEL-5 melanoma) | growth (UACC-62 melanoma) | growth (LOX IMVI melanoma) | growth (SK-MEL-28 melanoma)
COc1ccc(-c2c[nH]c(C(=O)O)c2-c2cc(OC)c3c(c2OC)OCO3)cc1 | 112% | 108% | 96.1% | 105% | 99.7% | 103% | 97.4% | 98.7% | 98.9% | 103% | 110% | 91.6% | 101% | 104% | 103% | 102% | 95.4% | 95.4% | 104%
O=C(CN1CCOCC1)Nc1ccc2ncnc(Nc3ccc(Oc4cccc(F)c4)c(Cl)c3)c2c1 | 48.3% | 56.8% | 88.3% | 74.3% | 70.9% | 84.2% | 85% | 89.1% | 74.5% | 72.8% | 83.5% | 79.5% | 73.2% | 85.7% | 59.3% | 68.5% | 76.7% | 80.4% | 83%
CC(=O)Nc1ccc(C(=O)Nc2cc(-c3ccccc3)ccc2N)cc1 | 73.2% | 39.2% | 80.6% | 92.5% | 68.2% | 58.7% | 81% | 72.6% | 77.3% | 85.7% | 50.7% | 60.4% | 91.7% | 78.1% | 64.7% | 68.3% | 39.5% | 71.3% | 56.6%
COc1ccc(/C=C2\COc3ccc(-c4ccccc4)cc3C2=O)cc1O | -2.34% (active) | 2.96% (active) | 74.7% | 41.6% | 13.3% | 24.2% | -0.576% (active) | 48.3% | 22.9% | 19.6% | 25.8% | 31.9% | 71.8% | 5.71% (active) | 27.8% | 32.3% | 41% | -13.5% (active) | 46.7%
CC(=O)NCCCS(=O)(=O)O | 118% | 94.8% | 106% | 102% | 111% | 94.6% | 99.5% | 104% | 111% | 103% | 98.4% | 98.7% | 103% | 102% | 83.9% | 120% | 101% | 94.4% | 107%
COc1ccccc1-c1c(-c2ccc(Cl)cc2)c2cc3c(cc2[nH]c1=O)OCCO3 | 83.6% | 44.3% | 87.4% | 95.5% | 68.2% | 58.5% | 88.2% | 73% | 72.5% | 73.5% | 69.6% | 88.6% | 94.9% | 75.3% | 41.5% | 63.8% | 71% | 73.9% | 90.4%
O=C(O)C(/C=C/c1ccco1)=N\Nc1nc(-c2ccc(Cl)cc2)cs1 | 70.1% | 65.7% | 79% | 84.8% | 50.9% | 27.8% | 43.4% | 72.2% | 43.7% | 36.3% | 86.4% | 57.4% | 42.5% | 30.7% | 54.3% | 62.1% | 57.1% | 46.7% | 70.4%
CCCc1cc2c(cc1Br)OCO2 | 111% | 121% | 117% | 113% | 106% | 96.5% | 98.8% | 91.5% | 88.5% | 101% | 100% | 99.9% | 106% | 100% | 85.7% | 99.6% | 101% | 95.2% | 105%
